The target in the first test is T1, ELK1 (Homo sapiens, UniProt P19419 1-428).
T1 sequence: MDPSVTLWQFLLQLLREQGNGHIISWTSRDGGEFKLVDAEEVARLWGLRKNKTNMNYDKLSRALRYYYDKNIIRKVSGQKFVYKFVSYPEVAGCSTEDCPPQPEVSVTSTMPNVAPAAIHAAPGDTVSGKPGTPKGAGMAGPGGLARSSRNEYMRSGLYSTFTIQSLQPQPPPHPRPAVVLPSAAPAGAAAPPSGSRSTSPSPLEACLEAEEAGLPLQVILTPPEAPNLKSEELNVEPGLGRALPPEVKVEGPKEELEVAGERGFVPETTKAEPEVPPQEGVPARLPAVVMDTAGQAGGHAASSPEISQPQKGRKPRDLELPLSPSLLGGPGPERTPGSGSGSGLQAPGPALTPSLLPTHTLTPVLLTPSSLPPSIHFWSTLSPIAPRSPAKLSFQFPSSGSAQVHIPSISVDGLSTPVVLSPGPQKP
In words: DAPPL (digital affinity profiling via proximity ligation, sequencing); 10 mM Tris-HCl pH 7.5, 50 mM NaCl, 1 mM DTT, 4% glycerol, room temperature, 30 min; GST-TFs on glutathione beads, 16-mer random dsDNA library, 0.1% formaldehyde crosslink after washing; high values mean tight binding. The following applies: protein: recombinant; tags: N-terminal GST; dsDNA, one strand shown. Summed up:
(§1)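 Sequencing on an Illumina NextSeq500 followed washing, crosslinking with 0.1% formaldehyde, proximity ligation (BsaI/T4 ligase, 1 h, 37 °C) and PCR amplification of pools that had been incubated for 30 min at room temperature with 200 nmole of a random double-stranded 16-mer DNA library in Tris/NaCl/DTT/glycerol buffer. Each pool held DNA-barcoded human transcription factors, expressed in yeast as GST fusions and captured on glutathione beads, plus a tag-only sample. Binding signal is a hexamer's read frequency for a factor divided by its frequency in the tag-only sample.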
For the sequence TGGCAA, the binding signal was 1.21 fold enrichment (6-mer frequency, TF over GST control).

As for AATAAC, the binding signal was 1.33 fold enrichment (6-mer frequency, TF over GST control).

Take ATTTGT: the binding signal was 1.36 fold enrichment (6-mer frequency, TF over GST control).

As to CTGGCA, the binding signal was 1.28 fold enrichment (6-mer frequency, TF over GST control).

GCTTAT: the binding signal was 1.21 fold enrichment (6-mer frequency, TF over GST control).

With TGTCTA, the binding signal is 1.15 fold enrichment (6-mer frequency, TF over GST control).

In the case of GCCGAT, the binding signal was 1.09 fold enrichment (6-mer frequency, TF over GST control).

In the case of ATTGGG, the binding signal was 1.24 fold enrichment (6-mer frequency, TF over GST control).

With TTGATC, the binding signal was 1.22 fold enrichment (6-mer frequency, TF over GST control).

Turning to AATCGC, the binding signal is 1.09 fold enrichment (6-mer frequency, TF over GST control).

For the sequence CCTCTC, the binding signal was 1.39 fold enrichment (6-mer frequency, TF over GST control).

For the sequence CCTCTT, the binding signal is 1.45 fold enrichment (6-mer frequency, TF over GST control).

For the sequence TTTGGA, the binding signal is 1.14 fold enrichment (6-mer frequency, TF over GST control).

Take TCTACA: the binding signal was 1.17 fold enrichment (6-mer frequency, TF over GST control).

Take TCTCGC: the binding signal was 1.75 fold enrichment (6-mer frequency, TF over GST control).

Take CTGATG: the binding signal is 1.65 fold enrichment (6-mer frequency, TF over GST control).

Consider CTGATC, for which the binding signal is 1.54 fold enrichment (6-mer frequency, TF over GST control).

On to CTCATC, for which the binding signal was 1.36 fold enrichment (6-mer frequency, TF over GST control).

In the case of ATATTT, the binding signal was 1.54 fold enrichment (6-mer frequency, TF over GST control).

Take TACAAT: the binding signal is 1.28 fold enrichment (6-mer frequency, TF over GST control).

On to CACTTG, for which the binding signal is 1.48 fold enrichment (6-mer frequency, TF over GST control).

In the case of TACGTT, the binding signal is 1.26 fold enrichment (6-mer frequency, TF over GST control).

Consider CATTCG, for which the binding signal was 1.11 fold enrichment (6-mer frequency, TF over GST control).

With CCTTCG, the binding signal is 1.33 fold enrichment (6-mer frequency, TF over GST control).

TGACCT: the binding signal was 1.82 fold enrichment (6-mer frequency, TF over GST control).

TATAAC: the binding signal was 1.21 fold enrichment (6-mer frequency, TF over GST control).

Consider CTTTCA, for which the binding signal is 1.32 fold enrichment (6-mer frequency, TF over GST control).

Consider AATATT, for which the binding signal was 1.29 fold enrichment (6-mer frequency, TF over GST control).

As for CTTGCA, the binding signal is 1.44 fold enrichment (6-mer frequency, TF over GST control).

Turning to TTGCGG, the binding signal is 1.14 fold enrichment (6-mer frequency, TF over GST control).

On to TCTGTT, for which the binding signal is 1.47 fold enrichment (6-mer frequency, TF over GST control).

Turning to TCCTGG, the binding signal is 1.47 fold enrichment (6-mer frequency, TF over GST control).

Turning to CGAAAA, the binding signal is 1.07 fold enrichment (6-mer frequency, TF over GST control).

TAATCC: the binding signal was 1.26 fold enrichment (6-mer frequency, TF over GST control).

On to TTTCTT, for which the binding signal was 1.3 fold enrichment (6-mer frequency, TF over GST control).

Regarding CTCAGC, the binding signal was 1.22 fold enrichment (6-mer frequency, TF over GST control).

On to ACTTGT, for which the binding signal was 1.35 fold enrichment (6-mer frequency, TF over GST control).

As to CTTCTA, the binding signal is 1.41 fold enrichment (6-mer frequency, TF over GST control).

TTCGAT: the binding signal is 1.23 fold enrichment (6-mer frequency, TF over GST control).

Consider TCTCCG, for which the binding signal is 1.49 fold enrichment (6-mer frequency, TF over GST control).

Another test deals with T2, GABPA (Homo sapiens, UniProt Q06546 1-454).
T2 sequence: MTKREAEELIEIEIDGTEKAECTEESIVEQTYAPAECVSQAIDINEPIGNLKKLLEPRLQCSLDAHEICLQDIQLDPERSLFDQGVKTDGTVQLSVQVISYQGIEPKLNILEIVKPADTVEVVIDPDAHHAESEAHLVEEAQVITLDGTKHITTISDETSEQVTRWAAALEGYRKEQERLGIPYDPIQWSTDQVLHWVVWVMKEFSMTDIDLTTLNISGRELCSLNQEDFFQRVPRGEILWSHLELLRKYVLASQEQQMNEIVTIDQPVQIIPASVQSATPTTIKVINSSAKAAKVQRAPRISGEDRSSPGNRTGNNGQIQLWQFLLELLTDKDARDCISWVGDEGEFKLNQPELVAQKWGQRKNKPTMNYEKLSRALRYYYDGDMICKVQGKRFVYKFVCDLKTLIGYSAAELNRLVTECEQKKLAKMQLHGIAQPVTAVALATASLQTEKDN
The description is as above. The following applies: protein: recombinant; tags: N-terminal GST; dsDNA, one strand shown. Summed up: as §1
As for TGGCAA, the binding signal is 1.22 fold enrichment (6-mer frequency, TF over GST control).

For the sequence AATAAC, the binding signal is 1.3 fold enrichment (6-mer frequency, TF over GST control).

On to ATTTGT, for which the binding signal is 1.34 fold enrichment (6-mer frequency, TF over GST control).

As for CTGGCA, the binding signal is 1.39 fold enrichment (6-mer frequency, TF over GST control).

On to GCTTAT, for which the binding signal is 1.28 fold enrichment (6-mer frequency, TF over GST control).

In the case of TGTCTA, the binding signal is 1.12 fold enrichment (6-mer frequency, TF over GST control).

As for GCCGAT, the binding signal is 1.21 fold enrichment (6-mer frequency, TF over GST control).

In the case of ATTGGG, the binding signal was 1.33 fold enrichment (6-mer frequency, TF over GST control).

TTGATC: the binding signal was 1.21 fold enrichment (6-mer frequency, TF over GST control).

As for AATCGC, the binding signal was 1.14 fold enrichment (6-mer frequency, TF over GST control).

Regarding CCTCTC, the binding signal was 1.37 fold enrichment (6-mer frequency, TF over GST control).

On to CCTCTT, for which the binding signal is 1.6 fold enrichment (6-mer frequency, TF over GST control).

Take TTTGGA: the binding signal was 1.24 fold enrichment (6-mer frequency, TF over GST control).

On to TCTACA, for which the binding signal is 1.19 fold enrichment (6-mer frequency, TF over GST control).

For TCTCGC, the binding signal is 1.88 fold enrichment (6-mer frequency, TF over GST control).

Take CTGATG: the binding signal is 1.7 fold enrichment (6-mer frequency, TF over GST control).

As for CTGATC, the binding signal was 1.4 fold enrichment (6-mer frequency, TF over GST control).

For CTCATC, the binding signal is 1.41 fold enrichment (6-mer frequency, TF over GST control).

In the case of ATATTT, the binding signal is 1.55 fold enrichment (6-mer frequency, TF over GST control).

As for TACAAT, the binding signal is 1.32 fold enrichment (6-mer frequency, TF over GST control).

Source of the values: publication PMC7862700, “An all-to-all approach to the identification of sequence-specific readers for epigenetic DNA modifications on cytosine”.
